Most compounds without a hit are left out; they make up all but 21% or so of the library.
IL-1B inflam inh – inflammasome signaling inhibition, IL-1 beta readout; actives 4.7% (n = 360,000); activity change, % at 57.5 µM; THP-1 LPS/ATP IL-1B secretion, AlphaLISA, 16 h; hits give low values; in the data active = activity change below about -50%; inconclusive = mostly about -30% to -49%
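Secreted IL-1B measured by AlphaLISA bead assay after 16 h compound exposure of THP-1 cells; compounds (final up to 57.5 uM) added 1 h before LPS (250 ng/mL) and ATP (1.25 mM) stimulation; lower signal means less secretion.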
RORg inh – inhibitors of mouse ROR gamma transcriptional activity; P51450; Drosophila S2 Gal4-RORgamma UAS-luciferase reporter, 20 h; Potency, µM (highest dose often 53.6 µM), for inactives: at the highest dose activity change, negative = inhibition, actives largely listed as inhibitors; actives 5.4% (n = 310,000); AID 2551; note: potency is the fitted concentration of half-maximal effect; nearly all actives have a fitted effect of over 60% in size
Target sequence (P51450 whole entry, looked up, the tested form may be a part): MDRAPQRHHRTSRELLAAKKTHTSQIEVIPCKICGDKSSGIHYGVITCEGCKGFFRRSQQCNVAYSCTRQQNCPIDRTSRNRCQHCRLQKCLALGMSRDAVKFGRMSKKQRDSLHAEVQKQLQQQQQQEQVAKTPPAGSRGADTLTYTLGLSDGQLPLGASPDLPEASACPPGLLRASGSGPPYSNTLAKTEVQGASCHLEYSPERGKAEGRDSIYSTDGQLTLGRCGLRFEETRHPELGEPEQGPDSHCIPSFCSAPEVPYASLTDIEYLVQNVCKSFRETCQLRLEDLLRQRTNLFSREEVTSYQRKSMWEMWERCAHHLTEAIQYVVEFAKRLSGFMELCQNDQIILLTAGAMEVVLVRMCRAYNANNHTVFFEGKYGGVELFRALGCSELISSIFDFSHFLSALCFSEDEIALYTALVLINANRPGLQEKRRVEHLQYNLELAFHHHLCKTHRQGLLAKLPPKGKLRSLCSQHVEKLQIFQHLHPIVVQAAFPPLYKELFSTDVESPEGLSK
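Drosophila S2 cells stably expressing Gal4-DBD/mouse RORγ fusion under metallothionein promoter plus UAS-luciferase; compound 1 h, then 700 uM CuSO4 induction for 20 h at ambient temperature; inhibition read as reduced luminescence.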
DT40 TDP1 CPT – DT40-hTDP1 cell growth loss with CPT. actives 12% (n = 420,000). Potency, µM (titrated, usually from 46.2 µM), inactives show at the top dose activity change, negative = growth inhibition, most hits filed as inhibitors. chicken DT40 Tdp1-/-;hTDP1 cells + 20 nM CPT, ATP luminescence, 48 h; note: potency is the fitted concentration of half-maximal effect; nearly all actives have a fitted effect of over 55% in size
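Chicken DT40 Tdp1-/- cells complemented with human TDP1, 400 cells/well, exposed to compounds plus 20 nM camptothecin for at least 48 h at 37 C; viability read as ATP content by CellTiter-Glo luminescence.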
VP16 counter – inhibits Gal4-VP16 luciferase reporter, ROR gamma counter-screen. Drosophila S2 Gal4-VP16 UAS-luciferase, luminescence, 20 h. actives 3.5% (n = 310,000). Potency, µM (titrated, usually from 53.6 µM), for inactives: top-dose activity, negative = inhibition, actives largely listed as inhibitors;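 note: Gal4-VP16 expression switched on by copper sulfate through the metallothionein promoter; potency is the fitted concentration of half-maximal effect; nearly all actives have a fitted effect of over 50% in size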
TDP1 cell noCPT – qHTS for Inhibitors of human tyrosyl-DNA phosphodiesterase 1 (TDP1): qHTS in cells in absence of CPT. actives 15% (n = 420,000). Potency, µM (highest dose often 46.2 µM), for the others: at the highest dose activity change, negative = growth inhibition, usual class: inhibitors. DT40 Tdp1-/- hTDP1 cells, no CPT, ATP luminescence, 48 h; note: potency is the fitted concentration of half-maximal effect; nearly all actives have a fitted effect of over 55% in size
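Readout: luminescence from CellTiter-Glo after 30 min in the dark at RT. Cells: DT40 Tdp1-/- with stable hTDP1, 400/well. Exposure: compounds alone, ≥48 hr, 37 °C.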
ELG1 DNA repair – inhibitors of ELG1-dependent DNA repair in HEK293T cells; actives 2.3% (n = 330,000); HEK293T ELG1-luciferase reporter, luminescence, 16 h; DNA damage induced by 5-fluorouridine; AID 504467; Potency, µM (series often up to 46.1 µM), without a hit: top-dose activity change, negative = inhibition, most hits filed as inhibitors; note: potency is the fitted concentration of half-maximal effect; nearly all actives have a fitted effect of over 55% in size
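In this reporter screen, reduction of luminescence relative to DMSO vehicle indicated activity. Compounds and 5-fluorouridine were added together to 2,000 cells per well, incubated for 16 hr at 37 °C, then developed with ONE-Glo.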
Starred values were filed as active, the others as inactive; ? = inconclusive; / = no result shown; [ ] = dose if it differs, or a comment. Unless noted, calls come from the whole dose curve; as a rule, active = well fitted curve in the direction sought with a large enough effect; inconclusive = small, poorly fitted or top-dose-only effect, or another doubt; inactive = no such curve, though single readings can be large; an effect the other way counts as inactive or inconclusive. % is set by controls: 0 for no effect and ±100 for the full control effect.

SMILES	IL-1B inflam inh	RORg inh	DT40 TDP1 CPT	VP16 counter	TDP1 cell noCPT	ELG1 DNA repair
Cc1ccc(F)c(C(=O)N2CCCC(C)(C(=O)NS(=O)(=O)C3CC3)C2)c1F (stereo unspecified)	20	/	6.5µM*	/	5.8µM*	/
COc1ccc([C@H]2C[C@H](O)C[C@@H](CCn3cc(-c4ccccc4)nn3)O2)cc1	69	/	?	/	?	/
COc1cc(C(=O)Nc2ccc(C(=O)c3ccncc3)cc2)cc(OC)c1OC	-15	/	15µM*	/	23µM*	/
C[C@H](C(=O)O)c1cccc(Oc2ccccc2)c1	/	1%[2.98 µM]	/	-20%[17 µM]	/	/
COC(=O)[C@]12CCCCC=C1N(Cc1ccccc1)C(=O)[C@H](CC(=O)NCC1CCCCC1)C2	-8	/	16µM*	/	?	/
COc1ccc(OC)c(NC(=O)c2cc(=O)c3c(C)cc(C)cc3o2)c1	/	/	-6%	/	?	/
Cc1ccc(-c2cc(C(=O)N/N=C/c3cccnc3)n[nH]2)o1	-14	-9%	-1%	-23%	-29%	-10%
CCOc1cc(/C=N/NC(=O)CNc2ccc(C)cc2)ccc1OC(=O)c1ccccc1	?	3%	29µM*	1%	?	1%
COC(=O)CSc1ncnc2c1sc1nc3c(cc12)COC(C)(C)C3	-8	-24%	-18%	-24%	?	25%
COc1cccc(C(NC(C)=O)c2nc(-c3ccc4c(c3)OCO4)cs2)c1 (stereo unspecified)	6	/	?	/	-18%	/
O=C(CCl)Nc1ccc(N2CCCCCC2)cc1	-98*	?	5.2µM*	?	8.2µM*	18%
O=C(N/N=C/C(Br)=C/c1ccccc1)C(O)c1ccccc1 (stereo unspecified)	-20	?	5.8µM*	?	8.2µM*	?
COCCNC(=S)NCCc1ccc(Cl)cc1Cl	7	6.3µM*	-17%	-26%	-5%	-7%
COC(=O)CC1C(C)(C)C2(O)OC34CC2C(=O)[C@@]1(C)C3CC[C@]1(C)C4=CC(=O)OC1c1ccoc1 (stereo partly specified)	/	11%	?	7%	?	/
COc1cc(Nc2ccn3nc(-c4ccccc4Cl)cc3n2)cc(OC)c1OC	0	/	?	/	21µM*	/
CC(C)CNc1ncnc2c1sc1nc(N3CCOCC3)c3c(c12)CC(C)(C)OC3	-29	-13%	?	1%	10µM*	?
Cc1ccc(Cc2c(C)nc3nc(SCC(=O)NCCCN4CCCCC4)nn3c2C)cc1	-62*	0%	3%	1%	-15%	-17%
COC(=O)c1ccc(CN2C[C@H](Sc3ccccn3)C[C@H]2C(=O)N(C)C)cc1	/	/	-9%[9.04 µM]	/	-19%	/
COCCOC(=O)c1ccccc1C(=O)OCCOC	/	-9%	/	9%	/	/
CCOc1ccc(NC(=O)CSc2nc3ccccc3c(=O)n2CCC(=O)NC2CCCCC2)cc1	/	/	-14%	/	-8%	/
COc1ccc(Cl)cc1NC(=O)CN(C)C(=O)c1sc2ccccc2c1Cl	-6	/	16µM*	/	?	?
